Assay results: PubChem BioAssay (NCI)
About 83,000 compounds went through this panel and 20% of them were active in at least one assay; those are over-represented in the sample as a whole.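 For each line, cells grew in 96-well plates with the test compound present at a single concentration for 48 hours.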 A number with no mark means an inactive call. Active and inactive are the calls of the source. The calls were made as follows: active = growth percent below 10; inactive = the rest.

Tested on: HL-60(TB) leukemia
Assay: NCI-60 one-dose screen, 48 h (100 = growth as untreated, 0 = no growth, -100 = all killed)
Conditions: 10 µM unless noted

SMILES | growth
CCC(=O)C(CC)c1cccc(OC)c1 (stereo not drawn) | 97.5%
O=C1c2cccc3cccc(c23)C(=O)N1N1C(=O)c2cccc3c(NC4CCCCC4)ccc(c23)C1=O | 99.3%
CN(C)c1ccc(/C=C/c2cc[n+](C)c(/C=C/c3ccc(N(C)C)cc3)c2)cc1 | -56.3% (active)
O=C1CC(=O)N(c2ccccc2)O1 | 103%
COc1cc(/C=C/C(=O)c2nc3cc(F)ccc3nc2C)cc(OC)c1OC | -45.6% (active)
NC(=S)N/N=C/c1ccc(OC(=O)COc2ccccc2)cn1 | 35.3%
Cc1ccc2[nH]c(=S)n(-c3ccc(S(=O)(=O)Nc4ccc(Cl)nn4)cc3)c(=O)c2c1 | 100%
O=C(CN1CCN(c2cc3c(cc2F)c(=O)c(C(=O)O)cn3C2CC2)CC1)Nc1nc(-c2ccc(Cl)cc2)cs1 | 19.6%
CC(=O)OC[C@]12CC[C@@H]([C@@H](C)c3nnc(-c4ccncc4)o3)[C@@H]1[C@H]1CC[C@@H]3[C@@]4(C)CC[C@H](OC(C)=O)C(C)(C)[C@@H]4CC[C@@]3(C)[C@]1(C)CC2 | 61.1%
CN(C)CCN1C(=O)c2c(c3c4ccccc4n4c3c3c2c2ccccc2n3C2CC(O)C(O)C4(C)O2)C1=O (stereo not drawn) | 32.5%
COc1cccc2c(N=NC(=O)c3ccc(S(N)(=O)=O)cc3)c(O)[nH]c12 | 98.4%
COc1ccc(/C=C(/C(=O)N2CCN(c3ccc(C)cc3)CC2)c2cc(OC)c(OC)c(OC)c2)cc1N | -24.2% (active)
CC(=O)O[C@H]1[C@H](CC#CC#CC[C@@H]2C[C@]3(C)[C@H]4CC=C5[C@H]6[C@@H](C)[C@H](C)CC[C@]6(C(=O)NCCCCCCCCN)CC[C@@]5(C)[C@]4(C)CC[C@H]3C(C)(C)[C@H]2OC(C)=O)C[C@]2(C)[C@H]3CC=C4[C@H]5[C@@H](C)[C@H](C)CC[C@]5(C(=O)NCCCCCCCCN)CC[C@@]4(C)[C@]3(C)CC[C@H]2C1(C)C | 104%
